Source: PubChem BioAssay (NCI)
The panel holds about 79,000 compounds, 15% with a hit somewhere; the sample as a whole holds those more often. Values without a mark were called inactive. The source made the active and inactive calls. No stated cut-off is given here; in the data, active means growth inhibition above about 70%; inactive means the rest.

Experiment: NCI Yeast Anticancer Drug Screen. Data for the cln2 rad14 strain (AID 165);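 further: 0% = growth equal to vehicle treated cultures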
Details: S. cerevisiae cln2 rad14 strain, at 50.0 µM (retest, dose inferred, filed as 5.0), active compounds read high
Procedure, shortened: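 Yeast strain cln2 rad14, bearing defects in cell cycle control and DNA repair, serves as the test system; values reflect growth inhibition compared with vehicle.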
`COc1ccc(COc2ccc(C(=O)CCN3CCOCC3)cc2)cc1` gave a growth inhibition of 46%.
In the case of `O/N=C/c1cc(I)c(O)c(I)c1`, the growth inhibition is reported as 98% (active).
Molecule `COC1OC2COC(c3ccccc3)OC2C(O)C1OS(=O)(=O)c1ccc(C)cc1` (configuration not stated) has a growth inhibition of -8%.
In the case of `C=C1CC2(CC(c3ccccc3C)OC(c3ccccc3C)C2)OC1=O` (configuration not stated), the growth inhibition is reported as 91% (active).
In the case of `Cc1ccc2c(c1)C1(C)OC(C=CC1=O)O2` (configuration not stated), the growth inhibition is reported as 99% (active).
Molecule `COc1cc(OC)c(OC)cc1/C=C\c1ccnc2ccccc12` has a growth inhibition of 57%.
With `Cc1n(Cc2ccccc2)c2c([n+]1C)C(=O)c1ccccc1C2=O` the growth inhibition was 92% (active).
In the case of `O=[N+]([O-])c1cc2c(cc1S(=O)(=O)O)C1C(C3C2C2(Cl)C(Cl)=C(Cl)C3(Cl)C2(Cl)Cl)C2(Cl)C(Cl)=C(Cl)C1(Cl)C2(Cl)Cl` (configuration not stated), the growth inhibition is reported as 41%.
For `CCOC(=O)Nc1c(C)cc(C)c(Br)c1C`, the growth inhibition was -20%.
`COc1cc2c(c(OC)c1OC)-c1ccc(SC)c(=O)cc1C(NC(=O)c1ccccc1)CC2` (configuration not stated) showed a growth inhibition of 48%.
For `CCCCCCCCCCS(=O)CC(CO)NC(=O)/C=C/c1c(C)[nH]c(=O)[nH]c1=O` (configuration not stated), the growth inhibition was 89% (active).
`C/C(N=NC(=S)N1CCCCCC1)=C1\C=CC=CN1O` gave a growth inhibition of 31%.
In the case of `Cc1cc(NCCCCCCCNc2cc(C)nc3cc([N+](=O)[O-])ccc23)c2ccc([N+](=O)[O-])cc2n1`, the growth inhibition is reported as 70% (active).
In the case of `CC1CC[P+](c2ccccc2)(c2ccccc2)c2c1ccc1ccccc21` (configuration not stated), the growth inhibition is reported as 97% (active).
For `O=C1C(Cl)=C(N2CCN(C3=C(Cl)C(=O)c4ccccc4C3=O)CC2)C(=O)c2ccccc21`, the growth inhibition was 98% (active).
In the case of `CCN1CCC(O)(c2ccc(Oc3ccccc3)cc2)C(C(=O)c2ccc(Oc3ccccc3)cc2)C1` (configuration not stated), the growth inhibition is reported as 35%.
With `Cc1ccc(NCCN(C)C)c2c(=O)c3cc(O)ccc3sc12` the growth inhibition was 98% (active).
For `COc1ccc2nc(C)cc(NCCCCCCCCCNc3cc(C)nc4ccc(OC)cc34)c2c1`, the growth inhibition was 75% (active).
In the case of `Cc1n(-c2ccccc2)c2c([n+]1Cc1ccc([N+](=O)[O-])cc1)C(=O)c1ccccc1C2=O`, the growth inhibition is reported as 92% (active).
Work on `CC1(O)Cc2c(O)c3c(c(O)c2CC1O)C(=O)C=CC3=O` (configuration not stated) yielded a growth inhibition of 37%.
In the case of `c1ccc(C2=NC(c3ccccc3)=NS(S3=NC(c4ccccc4)=NC(c4ccccc4)=N3)=N2)cc1` (configuration not stated), the growth inhibition is reported as 94% (active).
For `CC[C@](O)(CC(=O)O[C@H]1C(=O)O[C@@H]2C[C@H]3C(C)=CC(=O)[C@@H](O)[C@]3(C)[C@H]3[C@@]4(O)OC[C@]32[C@@H]1[C@@H](C)[C@H]4O)C(C)C`, the growth inhibition was 98% (active).
